Reference: PubChem BioAssay (Tox21)
“And” between values parts separate entries of the source, which are not always exact repeats. Equal entries are not always repeated. Inconclusive results are not listed. Where a call stands in place of a potency, no number is given. Some compounds were tested as several samples or in several runs, with calls that do not always agree. The source made the active and inactive calls. Unless noted, calls follow the shape of the dose curve; as a rule, active = well fitted curve in the direction sought with a large enough effect in the repeat runs; inconclusive = weak or mixed curves; inactive = no such curve, though single readings can be large; an effect the other way counts as inactive or inconclusive.

Columns and labels:
[1] = Caspase-3/7 induction in HepG2 cells by small molecules, qHTS cell viability counter screen (AID 1346981); also: series mostly up to about 92 µM; nearly all actives have a fitted effect of over 30% in size
Method in brief: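 Steps: seed 2,000 HepG2 cells per well; incubate 5 hr at 37 C; pin-add compounds in DMSO; incubate 16 hr; add CellTiter-Fluor; after 1 hr at 37 C and 5% CO2, read fluorescence.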

[2] = biological target: Nuclear receptor subfamily 1 group I member 2 (Rattus norvegicus) (UniProt Q9R1A7); test: Rat pregnane X receptor (rPXR) activation by small molecules, qHTS assay (AID 1346983); settings: rPXR luciferase reporter cells, One-Glo luminescence, 24 h; stronger effect = higher value; also: nearly all actives have a fitted effect of over 20% in size
Method in brief: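 Luminescent readout (One-Glo luciferase, 30 min room temperature) followed 24 hr compound treatment at 37 C of rPXR cells plated 2,000 per well and preincubated 5hr; qHTS format with compounds delivered in DMSO.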

[3] = biological target: Nuclear receptor subfamily 1 group I member 2 (Homo sapiens) (UniProt O75469); test: CYP3A4 induction through human pregnane X receptor (PXR) by small molecules, qHTS assay (AID 1346984); also: nearly all actives have a fitted effect of over 40% in size
Method in brief: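 Steps: seed DPX-2 cells, 5 hr at 37C; pin-transfer compounds; 24 hr at 37C; add Luciferin-IPA (3uM final), 3 hr at 37C; add One-Glo, 30 min RT; read luminescence.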

[4] = biological target: Nuclear receptor subfamily 1 group I member 2 (Homo sapiens) (UniProt O75469); test: Human pregnane X receptor (PXR) activation by small molecules, qHTS assay (AID 1346985); also: nearly all actives have a fitted effect of over 40% in size
Method in brief: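 DPX-2 cells (HepG2 co-transfected with a PXR response element and a CYP3A4-promoter luciferase construct) were seeded at 2,000 per well, rested 5 hr at 37C, then exposed to DMSO-dissolved compounds for 24 hr. Activation was read as luciferase luminescence.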

[5] = biological target: Acetylcholinesterase (Homo sapiens) (UniProt P22303); test: Acetylcholinesterase (AChE) small molecule antagonists: colormetric cell-based qHTS assay (AID 1347395; calls by dose curve; also: nearly all actives have a fitted effect of over 30% in size)
Method in brief: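 SH-SY5Y cells; cpd 30 min 37 C; + DTNB/acetylthiocholine, 90 min 37 C; colorimetric thiocholine read; qHTS.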

[6] = biological target: Acetylcholinesterase (Homo sapiens) (UniProt P22303); test: Acetylcholinesterase (AChE) small molecule antagonists: enzyme-based qHTS assay (AID 1347397; calls by dose curve; also: nearly all actives have a fitted effect of over 55% in size); settings: Potency: AChE enzyme activity inhibition
Method in brief: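 rhAChE 50 mU/mL (dispensed) + cpd or DMSO, 30 min RT; add DTNB/acetylthiocholine cocktail, 10 min RT; colorimetric thiocholine readout. qHTS, 1536-well format.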

[7] = biological target: Acetylcholinesterase (Homo sapiens) (UniProt P22303); test: Acetylcholinesterase (AChE) small molecule antagonists: fluorescence cell-based qHTS assay (AID 1347398; calls by dose curve; also: nearly all actives have a fitted effect of over 50% in size); settings: Potency: AChE activity
Method in brief: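 Read-out is Thiolite Green fluorescence at Ex/Em = 490/520 nm, formed by reaction with thiocholine released when cellular AChE in SH-SY5Y cells hydrolyzes acetylthiocholine. Compounds were preincubated 30 min at 37 C before substrate.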

[8] = biological target: Acetylcholinesterase (Homo sapiens) (UniProt P22303); test: Acetylcholinesterase (AChE) small molecule antagonists: enzyme-based qHTS assay with human liver microsomes (AID 1347399; calls by dose curve; also: nearly all actives have a fitted effect of over 60% in size); settings: Potency: qHTS inhibition
Method in brief: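 Recombinant human AChE (50 mU/mL in the enzyme mix) and human liver microsomes (0.25 mg/mL final) were preincubated with compound and NADPH (0.25 mg/mL final) for 30 min at 37 C. Acetylthiocholine/DTNB was then added; thiocholine was read colorimetrically after 10 min at room temperature.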

[9] = biological target: Cytochrome P450 2D6 (Homo sapiens) (UniProt P10635); test: Cytochrome P450 Family 2 Subfamily D Member 6 (CYP2D6) small molecule antagonists: luciferase reporter qHTS assay (AID 1671196); also: nearly all actives have a fitted effect of over 50% in size; also: potency is read from the fitted curve at half-maximal effect
Method in brief: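 P450-Glo format: CYP2D6 converts a proluciferin substrate to luciferin in an NADPH-driven reaction lasting 1 h at room temperature. Light output, proportional to CYP2D6 activity, reflects interference by test chemicals.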

[10] = biological target: Cytochrome P450 2C9 (Homo sapiens) (UniProt P11712); test: Cytochrome P450 Family 2 Subfamily C Member 9 (CYP2C9) small molecule antagonists: luciferase reporter qHTS assay (AID 1671198); also: nearly all actives have a fitted effect of over 50% in size; also: potency is read from the fitted curve at half-maximal effect
Method in brief: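 Enzyme-substrate mix preincubated with compound 10 min at room temperature; reaction started with NADPH regeneration solution, 1 h 37C. Luminescent luciferin product read after 20 min detection reagent.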

[11] = biological target: Cytochrome P450 1A2 (Homo sapiens) (UniProt P05177); test: Cytochrome P450 Family 1 Subfamily A Member 2 (CYP1A2) small molecule antagonists: luciferase reporter qHTS assay (AID 1671199); also: nearly all actives have a fitted effect of over 50% in size; also: potency is read from the fitted curve at half-maximal effect
Method in brief: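 Inhibition of CYP1A2 conversion of proluciferin to luciferin, detected by luminescence. Reaction run 1 h at room temperature with NADPH regeneration after brief compound preincubation.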

[12] = biological target: Voltage-gated inwardly rectifying potassium channel KCNH2 (Homo sapiens) (UniProt Q12809); test: Human Ether-a-go-go-Related Gene (hERG) channel small molecule antagonists: fluorescence cell-based qHTS assay (AID 1671200)
Method in brief: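 Read-out: thallium influx as a surrogate for potassium, tracked as fluorescence (480 nm ex/540 nm em) every second for 2 min after Stimulus Buffer addition in dye-loaded hERG-U2OS cells.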

[13] = biological target: Cytochrome P450 3A4 (Homo sapiens) (UniProt P08684); test: Cytochrome P450 Family 3 Subfamily A Member 4 (CYP3A4) small molecule antagonists: luciferase reporter qHTS assay (AID 1671201); also: nearly all actives have a fitted effect of over 50% in size; also: potency is read from the fitted curve at half-maximal effect
Method in brief: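 Luminescent readout (RLU) proportional to CYP3A4 activity, from luciferin generated off a proluciferin substrate. Enzyme–substrate mix plus compound 10 min at room temp, NADPH regeneration 1 h, detection reagent 20 min.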

[14] = biological target: Nuclear receptor subfamily 1 group I member 2 (Homo sapiens) (UniProt O75469); test: Human pregnane X receptor (PXR) small molecule agonists, qHTS assay (AID 1346982); also: nearly all actives have a fitted effect of over 35% in size; also: potency is read from the fitted curve at half-maximal effect
Method in brief: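 Agonist mode qHTS: PXR-Luc HepG2 cells plated 5 hr before DMSO-dissolved compounds were pinned in, cultured 24 hr at 37 C, 5% CO2; ONE-Glo luminescence readout.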

[15] = biological target: Cytochrome P450 2C19 (Homo sapiens) (UniProt P33261); test: Cytochrome P450 Family 2 Subfamily C Member 19 (CYP2C19) small molecule antagonists: luciferase reporter qHTS assay (AID 1671197); also: nearly all actives have a fitted effect of over 65% in size; also: potency is read from the fitted curve at half-maximal effect
Method in brief: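 Quantitative high-throughput screen of the Tox21 library using CYP2C19 with proluciferin substrate. Reaction: NADPH regeneration, 37C, 1 h, after 10 min compound preincubation at room temperature. Readout: luminescence.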

Nuclear receptor subfamily 1 group I member 2 (Homo sapiens), sequence (O75469 whole entry, looked up): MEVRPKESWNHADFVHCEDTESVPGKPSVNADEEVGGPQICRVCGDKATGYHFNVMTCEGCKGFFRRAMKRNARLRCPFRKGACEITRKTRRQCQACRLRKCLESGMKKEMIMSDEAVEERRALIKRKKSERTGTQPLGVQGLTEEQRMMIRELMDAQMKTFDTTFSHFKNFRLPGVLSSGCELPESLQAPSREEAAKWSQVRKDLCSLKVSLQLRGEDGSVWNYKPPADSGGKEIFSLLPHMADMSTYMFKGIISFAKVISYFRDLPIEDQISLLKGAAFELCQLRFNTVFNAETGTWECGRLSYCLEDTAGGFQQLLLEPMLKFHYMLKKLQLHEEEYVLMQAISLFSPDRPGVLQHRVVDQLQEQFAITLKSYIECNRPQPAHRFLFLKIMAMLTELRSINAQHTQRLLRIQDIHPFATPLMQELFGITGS
Acetylcholinesterase (Homo sapiens), sequence (P22303 whole entry, looked up): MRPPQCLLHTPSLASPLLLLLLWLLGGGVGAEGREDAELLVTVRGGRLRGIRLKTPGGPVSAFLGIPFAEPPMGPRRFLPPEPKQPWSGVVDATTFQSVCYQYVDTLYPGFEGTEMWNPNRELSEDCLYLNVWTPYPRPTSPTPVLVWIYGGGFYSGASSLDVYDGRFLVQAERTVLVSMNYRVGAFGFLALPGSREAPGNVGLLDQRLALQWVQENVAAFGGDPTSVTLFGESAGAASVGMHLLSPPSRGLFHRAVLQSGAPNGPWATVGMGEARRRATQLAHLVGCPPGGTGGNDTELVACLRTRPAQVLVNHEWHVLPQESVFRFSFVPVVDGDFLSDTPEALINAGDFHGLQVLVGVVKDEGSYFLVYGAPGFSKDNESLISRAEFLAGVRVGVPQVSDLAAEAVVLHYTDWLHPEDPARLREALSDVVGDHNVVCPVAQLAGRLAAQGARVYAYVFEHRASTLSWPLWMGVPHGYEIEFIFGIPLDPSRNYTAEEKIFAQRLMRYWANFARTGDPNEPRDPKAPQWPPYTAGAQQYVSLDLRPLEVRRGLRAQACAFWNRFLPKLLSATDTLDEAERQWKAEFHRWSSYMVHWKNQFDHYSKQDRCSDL
Cytochrome P450 2D6 (Homo sapiens), sequence (P10635 whole entry, looked up): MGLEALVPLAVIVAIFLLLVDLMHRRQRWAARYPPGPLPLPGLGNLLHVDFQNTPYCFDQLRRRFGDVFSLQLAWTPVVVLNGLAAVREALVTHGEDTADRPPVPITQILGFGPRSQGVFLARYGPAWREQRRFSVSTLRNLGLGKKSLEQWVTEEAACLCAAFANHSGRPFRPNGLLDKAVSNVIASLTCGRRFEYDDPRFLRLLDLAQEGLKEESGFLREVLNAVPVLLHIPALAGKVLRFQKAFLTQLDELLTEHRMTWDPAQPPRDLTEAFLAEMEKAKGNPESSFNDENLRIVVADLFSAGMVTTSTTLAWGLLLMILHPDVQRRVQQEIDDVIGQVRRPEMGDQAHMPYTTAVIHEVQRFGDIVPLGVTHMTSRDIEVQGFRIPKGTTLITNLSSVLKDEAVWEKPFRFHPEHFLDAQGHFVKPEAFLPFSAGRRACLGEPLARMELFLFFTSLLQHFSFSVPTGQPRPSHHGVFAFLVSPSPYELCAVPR
Cytochrome P450 1A2 (Homo sapiens), sequence (P05177 whole entry, looked up): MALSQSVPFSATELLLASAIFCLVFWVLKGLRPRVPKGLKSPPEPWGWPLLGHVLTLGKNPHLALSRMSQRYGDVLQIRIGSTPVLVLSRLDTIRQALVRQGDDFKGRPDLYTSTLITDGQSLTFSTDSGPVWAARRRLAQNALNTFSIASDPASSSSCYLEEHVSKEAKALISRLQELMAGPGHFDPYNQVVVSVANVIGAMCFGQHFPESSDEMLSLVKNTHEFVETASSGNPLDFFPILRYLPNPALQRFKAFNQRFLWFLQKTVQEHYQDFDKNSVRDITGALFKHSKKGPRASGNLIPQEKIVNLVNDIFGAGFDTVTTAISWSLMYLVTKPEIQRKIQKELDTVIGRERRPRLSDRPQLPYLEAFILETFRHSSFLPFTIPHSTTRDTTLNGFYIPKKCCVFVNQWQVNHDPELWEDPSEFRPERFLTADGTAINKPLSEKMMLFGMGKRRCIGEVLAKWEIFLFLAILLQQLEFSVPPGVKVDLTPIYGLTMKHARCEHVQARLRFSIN
Cytochrome P450 2C19 (Homo sapiens), sequence (P33261 whole entry, looked up): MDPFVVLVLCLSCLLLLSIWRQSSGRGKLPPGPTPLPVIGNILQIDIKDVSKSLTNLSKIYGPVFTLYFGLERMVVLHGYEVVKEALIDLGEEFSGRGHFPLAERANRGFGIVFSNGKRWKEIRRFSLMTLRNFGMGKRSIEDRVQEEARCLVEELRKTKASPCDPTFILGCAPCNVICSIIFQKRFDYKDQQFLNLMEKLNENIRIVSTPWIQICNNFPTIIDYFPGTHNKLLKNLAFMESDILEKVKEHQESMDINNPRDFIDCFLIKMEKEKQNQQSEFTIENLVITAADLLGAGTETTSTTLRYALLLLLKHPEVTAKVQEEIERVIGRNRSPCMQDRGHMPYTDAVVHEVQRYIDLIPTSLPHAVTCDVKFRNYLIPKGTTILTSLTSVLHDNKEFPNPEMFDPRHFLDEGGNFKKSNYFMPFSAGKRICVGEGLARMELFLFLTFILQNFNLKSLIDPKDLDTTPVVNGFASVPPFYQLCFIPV
Voltage-gated inwardly rectifying potassium channel KCNH2 (Homo sapiens), sequence (Q12809 whole entry, looked up): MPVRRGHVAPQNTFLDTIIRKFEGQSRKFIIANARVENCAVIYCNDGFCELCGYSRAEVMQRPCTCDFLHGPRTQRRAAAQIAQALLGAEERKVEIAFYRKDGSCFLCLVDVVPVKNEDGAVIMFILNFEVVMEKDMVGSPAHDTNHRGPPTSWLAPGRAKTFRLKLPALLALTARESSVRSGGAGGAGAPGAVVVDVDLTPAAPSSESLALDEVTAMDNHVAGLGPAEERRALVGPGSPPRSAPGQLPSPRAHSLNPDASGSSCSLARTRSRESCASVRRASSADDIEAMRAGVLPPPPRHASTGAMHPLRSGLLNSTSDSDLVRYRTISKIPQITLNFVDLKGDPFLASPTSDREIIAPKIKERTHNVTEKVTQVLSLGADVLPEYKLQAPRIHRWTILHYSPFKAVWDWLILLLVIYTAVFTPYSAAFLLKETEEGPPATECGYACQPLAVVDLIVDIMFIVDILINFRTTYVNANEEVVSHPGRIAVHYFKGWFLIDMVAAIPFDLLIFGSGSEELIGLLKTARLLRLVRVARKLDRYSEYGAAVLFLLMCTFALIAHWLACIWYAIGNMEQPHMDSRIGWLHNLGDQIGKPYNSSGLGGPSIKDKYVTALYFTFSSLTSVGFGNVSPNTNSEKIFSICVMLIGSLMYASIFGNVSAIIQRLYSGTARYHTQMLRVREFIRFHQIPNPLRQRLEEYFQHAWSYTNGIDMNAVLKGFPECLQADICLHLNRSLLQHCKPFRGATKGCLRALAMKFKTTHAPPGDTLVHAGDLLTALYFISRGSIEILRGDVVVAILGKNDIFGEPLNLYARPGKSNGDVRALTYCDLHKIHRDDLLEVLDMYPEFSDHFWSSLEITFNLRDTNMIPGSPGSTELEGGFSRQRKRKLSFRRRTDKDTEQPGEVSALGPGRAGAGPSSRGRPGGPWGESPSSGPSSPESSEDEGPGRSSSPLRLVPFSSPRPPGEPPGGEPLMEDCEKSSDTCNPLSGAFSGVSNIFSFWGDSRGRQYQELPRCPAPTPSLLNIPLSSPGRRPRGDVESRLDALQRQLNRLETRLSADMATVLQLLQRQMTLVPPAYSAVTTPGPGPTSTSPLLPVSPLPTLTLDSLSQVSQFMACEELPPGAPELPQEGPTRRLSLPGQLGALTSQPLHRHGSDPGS
Cytochrome P450 2C9 (Homo sapiens), sequence (P11712 whole entry, looked up): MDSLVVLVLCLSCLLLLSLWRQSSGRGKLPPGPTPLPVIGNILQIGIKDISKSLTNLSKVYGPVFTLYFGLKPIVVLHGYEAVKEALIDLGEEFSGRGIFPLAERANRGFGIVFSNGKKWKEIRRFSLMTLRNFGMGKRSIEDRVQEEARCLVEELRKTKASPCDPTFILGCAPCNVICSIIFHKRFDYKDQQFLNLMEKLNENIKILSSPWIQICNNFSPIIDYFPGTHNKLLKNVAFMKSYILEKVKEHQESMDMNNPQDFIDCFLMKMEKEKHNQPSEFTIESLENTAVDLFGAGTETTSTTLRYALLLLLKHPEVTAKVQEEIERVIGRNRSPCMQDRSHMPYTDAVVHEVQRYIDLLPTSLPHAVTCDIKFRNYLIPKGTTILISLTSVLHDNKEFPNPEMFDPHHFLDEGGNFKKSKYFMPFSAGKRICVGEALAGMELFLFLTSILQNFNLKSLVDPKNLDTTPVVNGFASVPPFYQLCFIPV
Cytochrome P450 3A4 (Homo sapiens), sequence (P08684 whole entry, looked up): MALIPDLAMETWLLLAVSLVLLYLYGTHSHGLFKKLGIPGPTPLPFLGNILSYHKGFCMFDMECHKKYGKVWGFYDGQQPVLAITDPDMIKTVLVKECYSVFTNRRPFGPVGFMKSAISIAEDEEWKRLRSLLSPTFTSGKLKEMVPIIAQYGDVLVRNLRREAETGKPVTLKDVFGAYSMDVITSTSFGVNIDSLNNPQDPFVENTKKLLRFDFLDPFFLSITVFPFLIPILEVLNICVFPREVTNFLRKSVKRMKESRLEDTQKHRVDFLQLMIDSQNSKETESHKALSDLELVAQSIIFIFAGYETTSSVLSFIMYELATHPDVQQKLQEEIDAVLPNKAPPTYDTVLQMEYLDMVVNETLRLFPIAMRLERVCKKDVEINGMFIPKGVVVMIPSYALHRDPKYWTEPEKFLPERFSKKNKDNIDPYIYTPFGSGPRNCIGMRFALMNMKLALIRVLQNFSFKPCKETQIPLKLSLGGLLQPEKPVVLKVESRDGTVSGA

Structure (SMILES) | Potency [1] | max activation [2] | outcome [3] | Potency [4] | Potency [5] | Potency [6] | Potency [7] | Potency [8] | Potency [9] | Potency [10] | Potency [11] | Potency [12] | Potency [13] | Potency [14] | Potency [15]
C#CCN(C)[C@H](C)Cc1ccccc1 | inactive | -1.33% (inactive) | inactive | inactive | inactive | inactive | inactive | inactive | 12.6 µM (active) and 17.4 µM (active) | inactive | 17.8 µM (active) and inactive | inactive | inactive |  | 
CCC12COCN1COC2 | inactive |  |  |  | inactive |  |  | inactive | inactive | inactive | inactive | inactive | 40 µM (active) and inactive | inactive | 35.6 µM (active)
CCN(CC)CCO | inactive |  |  |  | inactive |  |  | inactive | inactive | inactive | inactive and 31.7 µM (active) | inactive | inactive | inactive | inactive
O=c1ccc(=O)[nH][nH]1 | inactive |  |  |  | inactive | inactive |  | inactive | inactive | inactive | inactive | inactive | inactive | inactive | inactive
CC(C)C1(C)N=C(c2nc3ccccc3cc2C(=O)O)NC1=O (configuration not stated) | inactive |  |  |  | inactive | inactive |  | inactive | inactive | inactive | inactive | inactive | inactive | inactive | inactive
CCC(C)(CC)c1cc(NC(=O)c2c(OC)cccc2OC)on1 | inactive |  |  |  |  | inactive |  | inactive | inactive | 35.7 µM (active) and 34.2 µM (active) |  | inactive | 799 nM (active) and 1.93 µM (active) | 4.34 µM (active) and 831 nM (active) | 40 µM (active) and 68.3 µM (active)
O=c1[nH]c(=O)[nH]c(=O)[nH]1 | inactive |  |  |  | inactive |  | inactive | inactive | 63.2 µM (active) and inactive | inactive | inactive | inactive | inactive | inactive | inactive
CN(C)CCO | inactive |  |  |  | inactive |  | inactive | inactive | inactive | inactive | inactive | inactive | inactive |  | inactive
O=C(O)c1ccccn1 | inactive |  | inactive | inactive | inactive | inactive |  | inactive | inactive | inactive | inactive | inactive | inactive |  | inactive
Cc1ccc(N)cc1Cl | inactive |  |  |  | inactive | inactive |  | inactive |  | 32.1 µM (active) and 35.6 µM (active) | 1.28 µM (active) and 1.59 µM (active) | inactive |  |  | 7.18 µM (active) and 11.2 µM (active)
CC(C)OC(=O)Nc1cccc(Cl)c1 | inactive |  |  |  | inactive |  | inactive | inactive | inactive | 55.6 µM (active) and 71 µM (active) | 9.89 µM (active) and 8.94 µM (active) | inactive | inactive |  | 24.8 µM (active) and 31.7 µM (active)
CCCN(CCC)N=O | inactive |  |  |  | inactive |  |  | inactive | inactive | inactive | inactive | inactive | inactive |  | inactive
CCC[CH2][Sn]([Cl])([Cl])[Cl] | inactive |  |  |  | inactive | inactive |  | inactive | inactive | inactive | inactive | inactive | inactive |  | 40.6 µM (active) and inactive
CCC[N+](=O)[O-] | inactive |  |  |  | inactive | inactive | inactive | inactive | inactive | inactive | inactive | inactive | inactive |  | 27.8 µM (active)
CC(C)C#N | inactive |  |  |  | inactive | inactive | inactive | inactive | inactive | inactive | inactive | inactive | inactive |  | 67.3 µM (active) and inactive
CCCCN(CC)C(=O)SCCC | inactive |  |  |  | inactive |  |  | inactive | inactive | inactive | inactive | inactive | inactive |  | 80.5 µM (active) and inactive
CCCN(CCC)c1c([N+](=O)[O-])cc(C(F)(F)F)cc1[N+](=O)[O-] | inactive |  |  |  | inactive |  | inactive | inactive | inactive | 22.4 µM (active) | 20 µM (active) | inactive |  |  | 39.8 µM (active) and 35.6 µM (active)
OCCN(CCO)CCO | inactive |  |  |  | inactive |  |  | inactive | inactive | inactive |  | inactive | inactive |  | inactive
CC(C)NC(=O)N1CC(=O)N(c2cc(Cl)cc(Cl)c2)C1=O | inactive |  |  |  | inactive | inactive | inactive | inactive | inactive | 1.26 µM (active) | 12.6 µM (active) | inactive | inactive |  | 7.96 µM (active) and 8.94 µM (active)
COC(=O)NC(=S)Nc1ccccc1NC(=S)NC(=O)OC | inactive |  |  |  | inactive |  |  | inactive | inactive | 39.9 µM (active) | 31.7 µM (active) | inactive |  |  | 63.3 µM (active) and 22.4 µM (active)
CCN(CC)c1ccccc1 | inactive |  |  |  | inactive | inactive | inactive | inactive | inactive | inactive and 71 µM (active) | inactive | inactive | inactive |  | inactive
